Assay outcomes (PubChem BioAssay)
aSyn yeast inh: qHTS of alpha-syn Inhibitors. Potency, µM (titrated, usually from 46.1 µM), actives largely listed as activators. Yeast expressing alpha-synuclein, growth rescue, BacTiter-Glo, 24 h. hit rate 0.14% among 370,000; note: nearly all actives have a fitted effect of over 65% in size
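Screening used galactose-induced yeast with toxic alpha-synuclein levels, exposed to compound for 24 hr at 30 deg C. Cell growth, read with BacTiter-Glo luminescence, gave the measured signal.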
FUS yeast rescue: qHTS for Suppressors of FUS Proteinopathy: Primary screen using FUS-linked yeast assay | S. cerevisiae FUS-expressing, growth rescue, OD600, 24 h | Potency, µM (doses to about 76.6 µM), usual class: activators | hit rate 0.24% among 390,000; note: nearly all actives have a fitted effect of over 55% in size
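S. cerevisiae expressing FUS from galactose induction served as the toxicity model. Growth after 24hr at 30C, read as absorbance at 600 nm, indicates suppression of toxicity; compounds dosed at several concentrations.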
Abeta yeast res: qHTS for compounds that reverse cellular toxicity of Amyloid beta (A-beta) peptide in yeast: Primary Screen. yeast expressing A-beta42, growth rescue, OD600, 48 h; response scale: 0% DMSO, 100% iron-clioquinol control. Potency, µM (titrated, usually from 46.1 µM), actives largely listed as activators. hit rate 0.063% among 410,000; note: nearly all actives have a fitted effect of over 55% in size
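Yeast A-beta toxicity model in growth medium with pinned compounds, 48 h at 30 C; growth read as absorbance at 600 nm. Normalized to FeCl3/clioquinol equimolar mix (positive) and DMSO (negative).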
TDP43 rescue: qHTS of TDP-43 Inhibitors; TDP-43 expressing yeast growth rescue, BacTiter-Glo, 24 h; Potency, µM (highest dose often 46.1 µM), actives largely listed as activators; hit rate 1.8% among 410,000; AID 652104, 2013; note: nearly all actives have a fitted effect of over 50% in size
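Cell-based yeast growth screen: TDP-43 expression induced in galactose, inoculum OD600=0.02 after raffinose pregrowth to mid-log. Read-out BacTiter-Glo luminescence at 24 hr, 30 deg C; inhibition of toxicity seen as signal increase.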
Numbers stand for hits; - = inactive; ? = inconclusive; . = no result given; [ ] = remark or other dose. Only some compounds are listed: those with a hit (about 2.1% of all), similar ones and a draw of the others. Calls come from the whole dose curve; as a rule, active = well fitted curve in the direction sought with a large enough effect; inconclusive = small, poorly fitted or top-dose-only effect, or another doubt; inactive = no such curve, though single readings can be large; an effect the other way counts as inactive or inconclusive.

SMILES	aSyn yeast inh	FUS yeast rescue	Abeta yeast res	TDP43 rescue
CCCCC1=CC2=CC(=O)C(C)(OC(=O)CC)C(=O)C2=CN1c1ccccc1 (configuration not stated)	-	-	-	?
C[C@H]1CN([C@@H](C)CO)S(=O)(=O)c2ccc(Br)cc2O[C@H]1CN(C)S(=O)(=O)c1ccccc1F	-	-	-	-
Cc1ccc(O)c(NC(=O)C2CC(c3c(F)cccc3Cl)=NO2)c1 (configuration not stated)	.	-	-	3.5µM
O=C(CN1CCC(Cc2ccccc2)CC1)Nc1ccc2c(c1)OCCO2	-	-	-	-
Cc1ccc(S(=O)(=O)c2nc(-c3cccc(Cl)c3)oc2NCc2ccccc2)cc1	.	-	-	-
O=C(CC(=O)c1ccccn1)c1ccccc1	13µM	.	?	?
Cc1ccc2cc(CN(Cc3ccco3)C(=O)c3ccccc3)c(=O)[nH]c2c1C	-	-	-	-
CCOC(=O)C1CCN(C(=O)c2cc3cc(Cl)ccc3[nH]2)CC1	-	-	-	16µM
Cc1ccc(C(C)C)c(OCC(=O)Nc2cccc(-c3nc4ncccc4o3)c2)c1	.	-	-	22µM
COc1ccc(Oc2ncccc2[N+](=O)[O-])cc1	-	-	-	-
Cc1ccc2cc(C#N)c(N3CCCN(S(=O)(=O)c4ccccc4)CC3)nc2c1C	-	6.3µM	-	-
CCOc1cc(S(=O)(=O)NC2CCCCC2)ccc1F	-	-	-	?
O=C(c1cc(=O)c2cc(Cl)ccc2o1)N(Cc1ccccc1)C1CCS(=O)(=O)C1 (configuration not stated)	.	-	-	-
Cc1ccc(C(=O)Oc2ccccc2C(=O)N2CCOCC2)cc1	-	-	-	-
CCOc1ccc(C(=O)O/N=C(\N)c2ccccn2)cc1OCC	-	-	-	32µM
O=C(COC(=O)c1cccc(Br)c1)Nc1cccc(S(=O)(=O)N2CCCCC2)c1	?	?	-	-
C=CCNc1nc(-c2ccc([N+](=O)[O-])cc2)cs1	-	-	-	?
O=C(CSc1ccc(Cl)cc1)N1N=CCC1c1ccccc1 (configuration not stated)	-	-	-	13µM
CCOc1ccc2ccccc2c1C(=O)N[C@@H]1C(=O)N2[C@@H]1SC(C)(C)[C@@H]2C(=O)O	-	-	-	-
COc1ccc(/C=N/Nc2ccc(C(=O)O)cc2)cc1OC	-	-	-	-
O=C(N/N=C\c1ccc([N+](=O)[O-])s1)C1COc2ccccc2O1 (configuration not stated)	-	-	-	3.55µM
Cc1ccc(C(O)c2ccncc2)cc1 (configuration not stated)	-	-	-	-
CSc1ccccc1NC(=O)Cn1nc([N+](=O)[O-])c(Cl)c1C	-	-	-	-
S=c1[nH]c2ccccc2n1Cc1ccccc1	-	-	11µM	?
CCc1nn(CC(=O)Nc2cc(C)ccc2C)c(=N)s1	-	-	-	-[9.22 µM]
SMILES	aSyn yeast inh	FUS yeast rescue	Abeta yeast res	TDP43 rescue
CN(C)c1nc(OCCNC(=O)COc2ccc(Cl)cc2Cl)nc(N(C)C)n1	-	-	-	14µM
Cc1ccc(C(=O)NCC#N)cc1	-	-	-	-
Cc1ccc(-n2ncc(C(=O)NCc3ccc4c(c3)OCO4)c2C2CCN(C(=O)OC(C)(C)C)CC2)cc1C	.	25µM	-	-
CC(C)c1ccc(Nc2ncnc3c2nc2n3CCCC2)cc1	.	-	-	14.1µM
CN(Cc1ccccc1)S(=O)(=O)c1ccc(F)c(C(=O)Nc2ccccc2C(F)(F)F)c1	.	-	-	-
Cc1c(C(=O)NCCSCc2ccc(Cl)cc2Cl)cccc1[N+](=O)[O-]	-	-	-	14µM
CCn1c(SCC(=O)NNC(=O)c2ccc(C)cc2)nnc1-c1ccco1	-	-	-	-
Cc1cc2ccccc2n1CCNC(=O)c1cccc(Cl)c1	.	-	-	14.1µM
O=[N+]([O-])c1ccc(OCc2cnc(Cl)s2)c([N+](=O)[O-])c1	-	-	-	11µM
